Among the data in paper PMC7862700, “An all-to-all approach to the identification of sequence-specific readers for epigenetic DNA modifications on cytosine” are binding signal values, retold here.

Assay in all cases: DAPPL (digital affinity profiling via proximity ligation, sequencing); 10 mM Tris-HCl pH 7.5, 50 mM NaCl, 1 mM DTT, 4% glycerol, room temperature, 30 min; GST-TFs on glutathione beads, 16-mer random dsDNA library, 0.1% formaldehyde crosslink after washing; high values mean tight binding
Conditions in all cases: protein: recombinant; tags: N-terminal GST; dsDNA, one strand shown

In test [1] the target is T1, ERF (Homo sapiens, UniProt P50548 1-548).
T1 sequence: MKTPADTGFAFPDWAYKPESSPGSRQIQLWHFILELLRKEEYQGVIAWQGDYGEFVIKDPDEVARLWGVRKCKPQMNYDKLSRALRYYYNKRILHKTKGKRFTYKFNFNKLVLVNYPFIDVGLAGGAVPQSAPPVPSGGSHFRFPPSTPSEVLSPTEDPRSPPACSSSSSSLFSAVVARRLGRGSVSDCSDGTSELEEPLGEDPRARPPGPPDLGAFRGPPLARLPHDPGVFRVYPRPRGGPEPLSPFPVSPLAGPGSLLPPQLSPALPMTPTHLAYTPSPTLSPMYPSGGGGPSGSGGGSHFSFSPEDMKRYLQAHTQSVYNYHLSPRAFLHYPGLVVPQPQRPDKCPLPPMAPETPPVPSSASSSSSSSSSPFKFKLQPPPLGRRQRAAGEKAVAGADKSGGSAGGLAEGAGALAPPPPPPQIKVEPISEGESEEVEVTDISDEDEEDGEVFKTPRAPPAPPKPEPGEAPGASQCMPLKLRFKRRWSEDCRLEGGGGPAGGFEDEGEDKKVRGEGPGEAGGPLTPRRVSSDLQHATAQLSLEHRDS
The essentials:
(§1)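 Yeast served to express human transcription factors as GST fusions, which were then captured on glutathione beads and labelled with DNA barcodes. Pooled with a tag-only sample, they were incubated with 200 nmole of a 16-mer random double-stranded DNA library for 30 min at room temperature in Tris/NaCl/DTT/glycerol buffer, washed, crosslinked with 0.1% formaldehyde, ligated by proximity, amplified by PCR and sequenced. Dividing each hexamer's read frequency for a factor by its frequency for the tag-only sample gives the binding signal.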

Test [2] addresses T2, ETV3L (Homo sapiens, UniProt Q6ZN32 1-361).
T2 sequence: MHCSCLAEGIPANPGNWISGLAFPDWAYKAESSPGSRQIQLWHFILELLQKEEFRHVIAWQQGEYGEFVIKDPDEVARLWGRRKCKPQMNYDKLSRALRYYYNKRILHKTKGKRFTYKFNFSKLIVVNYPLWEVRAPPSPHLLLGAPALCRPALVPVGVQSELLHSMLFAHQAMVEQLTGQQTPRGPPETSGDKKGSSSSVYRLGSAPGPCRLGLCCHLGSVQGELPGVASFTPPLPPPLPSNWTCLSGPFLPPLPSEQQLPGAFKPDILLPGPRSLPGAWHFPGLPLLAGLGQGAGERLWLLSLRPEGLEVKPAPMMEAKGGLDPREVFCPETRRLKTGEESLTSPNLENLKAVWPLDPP
The essentials:
as §1

Test [3] concerns the target T3, ETS2 (Homo sapiens, UniProt P15036 1-469).
T3 sequence: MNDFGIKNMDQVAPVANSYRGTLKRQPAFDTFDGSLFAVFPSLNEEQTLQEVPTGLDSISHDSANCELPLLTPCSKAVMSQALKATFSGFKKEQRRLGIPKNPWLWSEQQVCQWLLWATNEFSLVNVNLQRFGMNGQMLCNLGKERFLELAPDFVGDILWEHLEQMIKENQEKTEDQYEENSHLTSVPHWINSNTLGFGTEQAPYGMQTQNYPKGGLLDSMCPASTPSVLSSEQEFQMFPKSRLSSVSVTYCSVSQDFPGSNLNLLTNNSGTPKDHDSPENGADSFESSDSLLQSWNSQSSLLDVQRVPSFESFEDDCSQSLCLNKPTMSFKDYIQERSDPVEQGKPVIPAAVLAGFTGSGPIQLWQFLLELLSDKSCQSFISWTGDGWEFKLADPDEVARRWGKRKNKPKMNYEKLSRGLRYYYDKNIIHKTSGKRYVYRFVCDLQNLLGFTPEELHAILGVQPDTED
An outline of the steps:
as §1

For test [4], the target named is T4, SPDEF (Homo sapiens, UniProt O95238 1-335).
T4 sequence: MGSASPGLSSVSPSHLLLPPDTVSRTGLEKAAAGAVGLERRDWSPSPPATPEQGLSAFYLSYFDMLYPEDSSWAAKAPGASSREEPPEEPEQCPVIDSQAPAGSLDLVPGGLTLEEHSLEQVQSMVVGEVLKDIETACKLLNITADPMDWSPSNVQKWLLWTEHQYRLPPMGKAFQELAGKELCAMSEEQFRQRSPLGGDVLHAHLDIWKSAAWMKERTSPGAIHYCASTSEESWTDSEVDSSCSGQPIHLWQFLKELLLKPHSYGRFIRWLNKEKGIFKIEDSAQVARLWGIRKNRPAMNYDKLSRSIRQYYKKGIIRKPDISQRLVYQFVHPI
An outline of the steps:
as §1

Test [5] deals with T5, ETV7 (Homo sapiens, UniProt Q9Y603 1-341).
T5 sequence: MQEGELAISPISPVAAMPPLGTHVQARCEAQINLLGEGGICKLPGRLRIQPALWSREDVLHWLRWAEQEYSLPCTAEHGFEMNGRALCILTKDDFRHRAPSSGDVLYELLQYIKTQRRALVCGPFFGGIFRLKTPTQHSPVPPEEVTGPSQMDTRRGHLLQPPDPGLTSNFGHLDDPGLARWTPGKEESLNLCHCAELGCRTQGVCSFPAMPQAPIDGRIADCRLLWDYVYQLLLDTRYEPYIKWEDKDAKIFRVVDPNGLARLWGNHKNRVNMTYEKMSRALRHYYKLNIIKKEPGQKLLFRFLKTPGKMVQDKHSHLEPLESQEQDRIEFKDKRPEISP
The essentials:
as §1

For test [6], the target named is T6, ELF5 (Homo sapiens, UniProt Q9UKW6-2 1-255).
T6 sequence: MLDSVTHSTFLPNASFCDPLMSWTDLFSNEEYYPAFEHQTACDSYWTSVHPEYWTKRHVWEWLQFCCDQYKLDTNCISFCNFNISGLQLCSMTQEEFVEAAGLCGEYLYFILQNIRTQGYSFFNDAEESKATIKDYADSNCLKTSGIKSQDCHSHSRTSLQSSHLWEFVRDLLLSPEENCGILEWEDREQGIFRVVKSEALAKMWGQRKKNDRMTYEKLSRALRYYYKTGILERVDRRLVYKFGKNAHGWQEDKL
An outline of the steps:
as §1

Test [7] concerns the target T7, ETV3 (Homo sapiens, UniProt P41162-2 1-143).
T7 sequence: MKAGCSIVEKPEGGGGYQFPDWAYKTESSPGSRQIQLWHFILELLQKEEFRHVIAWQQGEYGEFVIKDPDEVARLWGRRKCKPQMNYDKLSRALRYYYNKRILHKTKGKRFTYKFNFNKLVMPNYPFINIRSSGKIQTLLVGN
The essentials:
as §1

In test [8] the target is ETV6 (Homo sapiens, UniProt P41212 1-452). The essentials: as §1
ETV6, sequence (P41212 whole entry): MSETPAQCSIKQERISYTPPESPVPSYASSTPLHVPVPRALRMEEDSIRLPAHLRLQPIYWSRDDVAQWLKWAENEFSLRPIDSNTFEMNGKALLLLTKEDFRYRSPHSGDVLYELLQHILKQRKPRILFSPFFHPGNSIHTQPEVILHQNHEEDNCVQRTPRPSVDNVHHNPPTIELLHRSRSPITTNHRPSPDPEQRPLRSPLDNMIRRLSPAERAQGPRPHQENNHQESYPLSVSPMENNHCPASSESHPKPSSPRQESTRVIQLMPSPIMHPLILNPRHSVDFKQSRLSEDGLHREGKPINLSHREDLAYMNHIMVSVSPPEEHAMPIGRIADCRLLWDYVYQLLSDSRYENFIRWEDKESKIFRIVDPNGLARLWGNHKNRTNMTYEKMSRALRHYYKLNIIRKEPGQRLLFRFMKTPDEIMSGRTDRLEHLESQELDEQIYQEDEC

In the case of ATGCCC, the binding signal in test [1] is 1.31 fold enrichment (6-mer frequency, TF over GST control); in test [2], 1.26 fold enrichment (6-mer frequency, TF over GST control); in test [3], 1.29 fold enrichment (6-mer frequency, TF over GST control); in test [4], 1.36 fold enrichment (6-mer frequency, TF over GST control); in test [5] it was 1.45 fold enrichment (6-mer frequency, TF over GST control); in test [6], 1.27 fold enrichment (6-mer frequency, TF over GST control). Moreover, the binding signal was 1.32 fold enrichment (6-mer frequency, TF over GST control) in test [7] and 1.35 fold enrichment (6-mer frequency, TF over GST control) in test [8].

In the case of GGAAAT, the binding signal in test [1] was 2.42 fold enrichment (6-mer frequency, TF over GST control); in test [2], 2.66 fold enrichment (6-mer frequency, TF over GST control); in test [3], 2.75 fold enrichment (6-mer frequency, TF over GST control); in test [4], 2.56 fold enrichment (6-mer frequency, TF over GST control); in test [5], 2.56 fold enrichment (6-mer frequency, TF over GST control); in test [6], 3.68 fold enrichment (6-mer frequency, TF over GST control). Besides, the binding signal in test [7] is 2.88 fold enrichment (6-mer frequency, TF over GST control); in test [8], 3.32 fold enrichment (6-mer frequency, TF over GST control).

With CACGCC, the binding signal in test [1] is 1.21 fold enrichment (6-mer frequency, TF over GST control); in test [2] it was 1.2 fold enrichment (6-mer frequency, TF over GST control); in test [3], 1.09 fold enrichment (6-mer frequency, TF over GST control); in test [4], 1.05 fold enrichment (6-mer frequency, TF over GST control); in test [5], 1.12 fold enrichment (6-mer frequency, TF over GST control); in test [6] it was 1.1 fold enrichment (6-mer frequency, TF over GST control). Also, the binding signal in test [7] is 1.2 fold enrichment (6-mer frequency, TF over GST control); in test [8], 1.17 fold enrichment (6-mer frequency, TF over GST control).

For the sequence AACCAC, the binding signal was 1.18 fold enrichment (6-mer frequency, TF over GST control) in test [1]; 1.16 fold enrichment (6-mer frequency, TF over GST control) in test [2]; 1.14 fold enrichment (6-mer frequency, TF over GST control) in test [3]; 1.08 fold enrichment (6-mer frequency, TF over GST control) in test [4]; 1.03 fold enrichment (6-mer frequency, TF over GST control) in test [5]; 1.13 fold enrichment (6-mer frequency, TF over GST control) in test [6]. Moreover, the binding signal is 1.17 fold enrichment (6-mer frequency, TF over GST control) in test [7] and 1.19 fold enrichment (6-mer frequency, TF over GST control) in test [8].

With CCGCGC, the binding signal was 1.23 fold enrichment (6-mer frequency, TF over GST control) in test [1]; 1.08 fold enrichment (6-mer frequency, TF over GST control) in test [2]; 1.21 fold enrichment (6-mer frequency, TF over GST control) in test [3]; 1.17 fold enrichment (6-mer frequency, TF over GST control) in test [4]; 1.06 fold enrichment (6-mer frequency, TF over GST control) in test [5]; 1.18 fold enrichment (6-mer frequency, TF over GST control) in test [6]. Besides, the binding signal in test [7] was 1.19 fold enrichment (6-mer frequency, TF over GST control); in test [8] it was 1.15 fold enrichment (6-mer frequency, TF over GST control).

As to CTCTAA, the binding signal in test [1] was 1.44 fold enrichment (6-mer frequency, TF over GST control); in test [2], 1.37 fold enrichment (6-mer frequency, TF over GST control); in test [3] it was 1.32 fold enrichment (6-mer frequency, TF over GST control); in test [4], 1.19 fold enrichment (6-mer frequency, TF over GST control); in test [5], 1.27 fold enrichment (6-mer frequency, TF over GST control); in test [6], 1.34 fold enrichment (6-mer frequency, TF over GST control). Also, the binding signal in test [7] was 1.24 fold enrichment (6-mer frequency, TF over GST control); in test [8] it was 1.26 fold enrichment (6-mer frequency, TF over GST control).

Take TGGGCT: the binding signal is 1.27 fold enrichment (6-mer frequency, TF over GST control) in test [1]; 1.45 fold enrichment (6-mer frequency, TF over GST control) in test [2]; 1.5 fold enrichment (6-mer frequency, TF over GST control) in test [3]; 1.28 fold enrichment (6-mer frequency, TF over GST control) in test [4]; 1.49 fold enrichment (6-mer frequency, TF over GST control) in test [5]; 1.32 fold enrichment (6-mer frequency, TF over GST control) in test [6]. Further, the binding signal in test [7] was 1.41 fold enrichment (6-mer frequency, TF over GST control); in test [8], 1.32 fold enrichment (6-mer frequency, TF over GST control).

With TTTCAA, the binding signal in test [1] was 1.22 fold enrichment (6-mer frequency, TF over GST control); in test [2], 1.28 fold enrichment (6-mer frequency, TF over GST control); in test [3], 1.24 fold enrichment (6-mer frequency, TF over GST control); in test [4] it was 1.16 fold enrichment (6-mer frequency, TF over GST control); in test [5] it was 1.3 fold enrichment (6-mer frequency, TF over GST control); in test [6] it was 1.26 fold enrichment (6-mer frequency, TF over GST control). Also, the binding signal in test [7] is 1.31 fold enrichment (6-mer frequency, TF over GST control); in test [8] it was 1.21 fold enrichment (6-mer frequency, TF over GST control).
